Data as given in PubChem BioAssay (NCATS).
Results filed as inconclusive are left out. A call without a number means that no potency is given here. Activity calls are given as the source filed them. The call rests on the fitted dose curve; in most records, active means well fitted curve in the direction sought with a large enough effect; inconclusive means small, poorly fitted or top-dose-only effect, or another doubt; inactive means no such curve, though single readings can be large; an effect the other way counts as inactive or inconclusive.

System: Zika virus NS2B-NS3 protease (unlinked complex)
Test: Primary screen GU Rhodamine qHTS for Zika virus inhibitors: Unlinked NS2B-NS3 protease assay (AID 1347159); further: nearly all actives have a fitted effect of over 60% in size; further: potency means the concentration at half of the fitted maximal effect
Settings: Recombinant ZIKV NS2B-NS3 protease, Rhodamine110 substrate fluorescence; series mostly up to 107 µM
Outline: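 Noncovalent NS2B hydrophilic domain–NS3 protease domain complex (25 nM) preincubated 15 min at room temperature with compounds (up to 114 microM) in 10 mM Tris-HCl pH 8.0, 0.01% Tween 20; 1.5 microM Rhodamine110 substrate added, fluorescence change over 15 min fitted to Hill equation.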

| SMILES | Potency |
| --- | --- |
| CC(C)NCC(O)COc1cccc2[nH]ccc12 (stereo unspecified) | inactive |
| CCn1c(C(=O)N(C2CC2)C2CC2)cc2c3c(ncn3C)c(Nc3cc(C)n(C)n3)nc21 | inactive |
| COC(=O)[C@@H]1[C@H]2C[C@H]3c4[nH]c5ccccc5c4CCN3C[C@@H]2CC[C@@H]1O | inactive |
| CC(C)(C)OC(=O)N[C@H]1CCCCCC=C[C@@H]2C[C@@]2(C(=O)NS(=O)(=O)C2CC2)NC(=O)[C@@H]2C[C@@H](OC(=O)N3Cc4cccc(F)c4C3)CN2C1=O | 35.5 µM (active) |
| CN(C)Cc1ccc(-c2nc3cccc4c3n2CCNC4=O)cc1 | inactive |
| COc1cc2nc(-c3ccc(N4CCN(C)CC4)cc3)nc(NCCN3CCOCC3)c2cc1OC | inactive |
| NC(=O)c1ccc2nc(-c3ccc(Oc4ccc(Cl)cc4)cc3)[nH]c2c1 | inactive |
| CC1CCC(C(=O)N(c2cc(C#CC(C)(C)C)sc2C(=O)O)C2CCC(O)CC2)CC1 (stereo unspecified) | 7.94 µM (active) |
| Cc1c(NC(=O)c2ccc(C(C)(C)C)cc2)cccc1-c1cn(C)c(=O)c(Nc2ccc(C(=O)N3CCOCC3)cc2)n1 | inactive |
| COCCOC(=O)C1=C(C)NC2=C(C(=O)CC(c3ccccc3OC)C2)C1c1cccc(O)c1 (stereo unspecified) | inactive |
| CC(C)n1nc(-c2ccc3oc(N)nc3c2)c2c(N)ncnc21 | inactive |

System: Zika virus NS2B-NS3 protease (linked construct)
Test: Primary screen NINDS Rhodamine qHTS for Zika virus inhibitors (AID 1347160); further: nearly all actives have a fitted effect of over 55% in size; further: potency means the concentration at half of the fitted maximal effect
Settings: purified NS2B-NS3 protease, Rhodamine110 substrate fluorescence; series mostly up to 57.1 µM
Outline: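 Purified linked NS2B-NS3 protease (NS2B hydrophilic domain joined to NS3 protease by flexible linker), 25 nM in 10 mM Tris-HCl pH 8.0, 0.01% Tween 20. Compounds titrated, 15 min preincubation at room temperature; 1.5 microM Rhodamine110 substrate, FITC fluorescence change over 15 min.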

| SMILES | Potency |
| --- | --- |
| CCOC(=O)C1=C(N)Oc2ccc(Br)cc2C1C(C#N)C(=O)OCC (stereo unspecified) | inactive |
| COc1cc(Nc2ncc(F)c(Nc3ccc4c(n3)NC(=O)C(C)(C)O4)n2)cc(OC)c1OC | inactive |
| CC(C)NCC(O)COc1cccc2[nH]ccc12 (stereo unspecified) | inactive |
| CCn1c(C(=O)N(C2CC2)C2CC2)cc2c3c(ncn3C)c(Nc3cc(C)n(C)n3)nc21 | inactive |
| COC(=O)[C@@H]1[C@H]2C[C@H]3c4[nH]c5ccccc5c4CCN3C[C@@H]2CC[C@@H]1O | inactive |
| COc1ncc(-c2ccc3nccc(-c4ccnnc4)c3c2)cc1NS(=O)(=O)c1ccc(F)cc1F | inactive |
| O=C(O)CCc1nc(-c2ccccc2)c(-c2ccccc2)o1 | inactive |
| CC(C)(C)OC(=O)N[C@H]1CCCCCC=C[C@@H]2C[C@@]2(C(=O)NS(=O)(=O)C2CC2)NC(=O)[C@@H]2C[C@@H](OC(=O)N3Cc4cccc(F)c4C3)CN2C1=O | inactive |
| CN(C)Cc1ccc(-c2nc3cccc4c3n2CCNC4=O)cc1 | inactive |
| CC[C@]1(O)C[C@@H]2CN(CCc3c([nH]c4ccccc34)[C@@](C(=O)OC)(c3cc4c(cc3OC)N(C)[C@H]3[C@@](O)(C(=O)OC)[C@H](OC(C)=O)[C@]5(CC)C=CCN6CC[C@]43[C@@H]65)C2)C1 | inactive |
| O=C(O)C(O)Cc1ccc(O)c(O)c1 (stereo unspecified) | 3.49 µM (active) |
| COc1cc2nc(-c3ccc(N4CCN(C)CC4)cc3)nc(NCCN3CCOCC3)c2cc1OC | inactive |
| Cc1c(NC(=O)c2ccc(C(C)(C)C)cc2)cccc1-c1cn(C)c(=O)c(Nc2ccc(C(=O)N3CCOCC3)cc2)n1 | inactive |
| COCCOC(=O)C1=C(C)NC2=C(C(=O)CC(c3ccccc3OC)C2)C1c1cccc(O)c1 (stereo unspecified) | inactive |
| CC(C)n1nc(-c2ccc3oc(N)nc3c2)c2c(N)ncnc21 | inactive |

System: not listed separately
Test: Confirmatory screen NINDS Rhodamine qHTS for Zika virus inhibitors (AID 1347161); further: nearly all actives have a fitted effect of over 60% in size; further: potency means the concentration at half of the fitted maximal effect
Settings: purified enzyme assay, Rhodamine110 substrate fluorescence, 15 min; series mostly up to 114 µM
Outline: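 qHTS dose-response: 25 nM linked protease, pH 8.0 Tris/Tween buffer, cpd titration, 15 min RT preinc, 1.5 microM Rhod110 peptide, 15 min reaction (~15% conversion), Ex480/Em540; 4-parameter Hill fit.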

| SMILES | Potency |
| --- | --- |
| Cc1cc(OCCCc2c(C(=O)O)n(Cc3cccnc3)c3c(-c4c(COc5ccc(N6CCN([S+](C)(=O)[O-])CC6)cc5)nn(C)c4C)cccc23)cc(C)c1Cl | 3.11 µM (active) |
| CC(C)(C)OC(=O)N[C@H]1CCCCCC=C[C@@H]2C[C@@]2(C(=O)NS(=O)(=O)C2CC2)NC(=O)[C@@H]2C[C@@H](OC(=O)N3Cc4cccc(F)c4C3)CN2C1=O | 49.4 µM (active) |
| CN(C)c1cc(NC(=O)CNC(C)(C)C)c(O)c2c1C[C@@H]1C[C@H]3[C@H](N(C)C)C(=O)C(C(N)=O)=C(O)[C@@]3(O)C(=O)C1=C2O | 4.41 µM (active) |
| O=C(O)c1c(Cl)c(Cl)c(Cl)c(Cl)c1-c1c2cc(I)c(=O)c(I)c-2oc2c(I)c(O)c(I)cc12 | inactive |
| CC1CCC(C(=O)N(c2cc(C#CC(C)(C)C)sc2C(=O)O)C2CCC(O)CC2)CC1 (stereo unspecified) | 5.53 µM (active) |

Target: Lysine-specific demethylase 5B (Homo sapiens) (UniProt Q9UGL1)
Test: Optimization screen for KDM5B Histone Demethylases FDH coupled qHTS against the LOPAC library (AID 1347166)
Settings: KDM5B demethylation, FDH-coupled NADH fluorescence (FDH is formaldehyde dehydrogenase); series mostly up to 57.5 µM
Outline: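 KDM5BDeltaAP (200nM final) preincubated 10 min with compound, then 12.5uM H3K4Me3, 25uM a-ketoglutarate, ascorbate, Fe(II), NAD+ and FDH added; 50mM HEPES pH 7.5, 0.01% Tween-20. NADH fluorescence (340/450 nm) change over 30 min, room temperature.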

Chain of Lysine-specific demethylase 5B (Homo sapiens) (Q9UGL1 whole entry, looked up): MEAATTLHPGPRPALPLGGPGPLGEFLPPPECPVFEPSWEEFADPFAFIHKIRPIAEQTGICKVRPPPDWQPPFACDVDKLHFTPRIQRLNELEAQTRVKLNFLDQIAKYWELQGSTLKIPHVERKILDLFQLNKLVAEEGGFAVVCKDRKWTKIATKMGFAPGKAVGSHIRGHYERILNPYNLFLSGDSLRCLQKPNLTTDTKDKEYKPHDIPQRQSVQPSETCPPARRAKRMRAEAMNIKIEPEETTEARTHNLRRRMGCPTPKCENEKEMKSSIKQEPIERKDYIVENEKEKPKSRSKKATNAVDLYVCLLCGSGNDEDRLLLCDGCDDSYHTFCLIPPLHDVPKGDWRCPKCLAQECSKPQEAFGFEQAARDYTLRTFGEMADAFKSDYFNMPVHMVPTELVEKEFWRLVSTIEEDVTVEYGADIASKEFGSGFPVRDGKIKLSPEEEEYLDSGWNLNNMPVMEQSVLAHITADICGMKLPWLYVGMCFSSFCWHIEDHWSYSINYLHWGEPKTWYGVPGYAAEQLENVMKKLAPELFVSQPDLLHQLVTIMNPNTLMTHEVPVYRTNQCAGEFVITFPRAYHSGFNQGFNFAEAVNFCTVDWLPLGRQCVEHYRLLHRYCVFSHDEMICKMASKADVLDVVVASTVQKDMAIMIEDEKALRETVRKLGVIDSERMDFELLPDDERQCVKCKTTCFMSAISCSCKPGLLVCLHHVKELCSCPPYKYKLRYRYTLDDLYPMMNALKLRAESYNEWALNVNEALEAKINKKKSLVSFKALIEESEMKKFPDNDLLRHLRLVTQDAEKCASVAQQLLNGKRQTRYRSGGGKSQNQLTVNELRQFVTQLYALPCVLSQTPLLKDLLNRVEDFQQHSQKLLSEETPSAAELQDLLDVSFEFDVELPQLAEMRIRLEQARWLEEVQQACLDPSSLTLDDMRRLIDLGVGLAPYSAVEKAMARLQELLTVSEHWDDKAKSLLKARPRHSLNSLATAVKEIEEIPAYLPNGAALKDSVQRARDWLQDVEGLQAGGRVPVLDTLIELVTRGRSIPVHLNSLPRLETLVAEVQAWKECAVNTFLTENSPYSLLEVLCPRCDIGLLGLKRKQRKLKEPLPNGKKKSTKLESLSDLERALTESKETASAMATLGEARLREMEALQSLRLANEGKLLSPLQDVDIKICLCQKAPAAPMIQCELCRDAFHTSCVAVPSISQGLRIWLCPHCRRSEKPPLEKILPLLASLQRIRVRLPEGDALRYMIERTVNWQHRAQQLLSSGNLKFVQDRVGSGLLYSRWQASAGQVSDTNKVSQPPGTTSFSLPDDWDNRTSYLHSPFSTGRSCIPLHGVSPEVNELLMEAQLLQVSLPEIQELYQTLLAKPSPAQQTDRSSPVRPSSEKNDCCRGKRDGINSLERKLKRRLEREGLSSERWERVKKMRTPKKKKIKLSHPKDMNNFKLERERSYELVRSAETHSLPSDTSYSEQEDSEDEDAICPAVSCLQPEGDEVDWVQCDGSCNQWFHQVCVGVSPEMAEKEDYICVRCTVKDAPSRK

| SMILES | outcome |
| --- | --- |
| O=c1cc(-c2ccc(O)cc2)oc2cc(O)cc(O)c12 | inactive |
| Cc1cccc(C)c1OCC(C)N (stereo unspecified) | inactive |
| CCCCCN(C)CCC(O)(P(=O)(O)O)P(=O)(O)O | inactive |
| CC(C)NCC(O)COc1cccc2[nH]ccc12 (stereo unspecified) | inactive |
| COC(=O)[C@@H]1[C@H]2C[C@H]3c4[nH]c5ccccc5c4CCN3C[C@@H]2CC[C@@H]1O | inactive |
| O=C(NCCN1CCOCC1)c1ccc(Cl)cc1 | inactive |
| C[N+](C)(C)CCCCCC[N+](C)(C)C | inactive |
| O=C1NC(=O)C(c2ccccc2)(c2ccccc2)N1 | inactive |
| CCN(CC)CCOC(=O)c1ccc(N)cc1 | inactive |
| COc1cccc(-c2cc(=O)c3ccccc3o2)c1N | inactive |
| CCCCC1C(=O)N(c2ccccc2)N(c2ccccc2)C1=O | inactive |
| CCN(CC)C(=O)c1ccc(O)c(OC)c1 | inactive |
| CC(C)(C)c1ccc(C(O)CCCN2CCC(C(O)(c3ccccc3)c3ccccc3)CC2)cc1 (stereo unspecified) | inactive |
| NCCS | inactive |
| NC(N)=Nc1nc(CSCC/C(N)=N/S(N)(=O)=O)cs1 | inactive |
| CC(C)OC(=O)C(C)(C)Oc1ccc(C(=O)c2ccc(Cl)cc2)cc1 | inactive |
| CCn1cc(C(=O)O)c(=O)c2ccc(C)nc21 | inactive |
| CC(=O)c1ccc(S(=O)(=O)NC(=O)NC2CCCCC2)cc1 | inactive |
| O=C1NCC2(CCN(CCc3ccccc3)CC2)O1 | inactive |
| COc1ccc(Cc2nccc3cc(OC)c(OC)cc23)cc1OC | inactive |
